Earlier results in PubChem BioAssay AID977608.
In all, about 4,300 compounds went through this assay and about 4,300 (100%) were called active. The limit is not given here; nearly all actives have IC50 up to about 1400 µM. The set was probably picked from earlier hits. This is one part of the list. Square brackets hold non-standard residues; d marks the D form. Peptide text beside a SMILES is read from it. β3hR = N=C(N)NCCC[C@H](N)CC(=O)O; β3hE = N[C@@H](CCC(=O)O)CC(=O)O; β3hQ = NC(=O)CC[C@H](N)CC(=O)O; β3hD = NC(CC(=O)O)CC(=O)O; β3hA = C[C@H](N)CC(=O)O

Assay: literature IC50 values for PDB complexes, PDB-derived complexes (AID 977608)
Details: PDB protein-ligand complexes

CC(C)C[C@H](N[P+](O)(O)O[C@@H]1O[C@@H](C)[C@H](O)[C@@H](O)[C@H]1O)C(=O)N[C@@H](Cc1c[nH]c2ccccc12)C(=O)O
IC50 (protein: human neutral endopeptidase (Neprilysin), PDB entry 1dmt): 0.002 µM (active)

O=C1N=C(c2ccccc2)C=CC1O (centres undefined)
IC50 (protein: Polymerase PA, PDB entry 4m5o): 0.38 µM (active)

Nc1csc2nccnc12
IC50 (protein: Dengue virus 3 non-structural protein 5, PDB entry 4ctk): 10000 µM (active)

O[C@@H]1[C@@H](CO[P+](O)(O)O)O[C@](O)(CO[P+](O)(O)O)[C@H]1O
IC50 (PDB entry 4fxf): 6.5 µM (active)

CCN1CCN(C(=O)N[C@@H](C(=O)N[C@H](C=O)[C@@H]2N[C@@H](C(=O)O)C(C)(C)S2)c2ccccc2)C(=O)C1=O
IC50 (protein: Penicillin-binding protein 3, PDB entry 4kqo): 0.166 µM (active)

CCN1CCN(C(=O)N[C@@H](C(=O)N[C@H](C(=O)O)[C@H]2N[C@@H](C(=O)O)C(C)(C)S2)c2ccccc2)C(=O)C1=O
IC50 (protein: Penicillin-binding protein 3, PDB entry 4kqq): 126 µM (active)
IC50 (protein: Penicillin-binding protein 3, PDB entry 4kqr): 126 µM (active)

CC(=O)Nc1cc(Oc2ccc3c(ccn3C(=O)Nc3ccc(CN4CCN(C)CC4)c(C(F)(F)F)c3)c2)ncn1
IC50 (protein: Tyrosine-protein kinase JAK2, PDB entry 3ugc): 0.947 µM (active)

N#C[C@@H](Cc1cccc(C(=O)c2c[nH]c3ncccc23)c1)C(N)=O
IC50 (protein: Ribosomal protein S6 kinase alpha-3, PDB entry 4jg7): 0.12 µM (active)

O=C(N[C@H]1CCCCCCC[C@@H]2C[C@@]2(C(=O)NS(=O)(=O)C2CC2)NC(=O)[C@@H]2C[C@@H](OC(=O)N3CCc4ccccc4C3)CN2C1=O)OC1CCCC1
IC50 (protein: Serine protease NS3, PDB entry 4ktc): 0.001 µM (active)

CCCCC[C@H](CC(=O)NO)C(=O)N[C@H](C(=O)N1CCC[C@H]1C(=O)O)C(C)C
IC50 (protein: Peptide Deformylase from Staphylococcus aureus, PDB entry 1q1y): 0.02 µM (active)

H-GSDARFLRGYHLYA-OH
IC50 (protein: HLA class II histocompatibility antigen, DR alpha chain, PDB entry 4ov5): 0.0369 µM (active)

H-MHRVSAALEEANKVFL-OH
IC50 (protein: Maltose ABC transporter periplasmic protein, Nuclear receptor subfamily 0 group B member 2 chimeric construct MBP-SHP, PDB entry 4nuf): 5 µM (active)

H-FLNKDLEVDGHFVTM-OH
IC50 (protein: HLA class I histocompatibility antigen, A-2 alpha chain HLA-A*0201, PDB entry 4u6y): 0.083 µM (active)

O=C(Nc1ccccc1N1CCNCC1)c1csc(-n2ncc3ccccc32)n1
IC50 (protein: Serine/threonine-protein kinase Chk1, PDB entry 4hyi): 0.003 µM (active)

CN1C(=O)N[C@H](Cc2c[nH]c3c(Cl)cccc23)C1=O
IC50 (protein: Receptor-interacting serine/threonine-protein kinase 1 (C34A, C127A, C233A, C240A mutation), PDB entry 4ith): 0.317 µM (active)

CO[C@H]1CCO[C@@]2(C)Oc3c(C)c(=O)c4c(O)c(c5oc6cccc(OCCCCN7CCN(CCn8ccnc8)CC7)c6nc5c4c3C2=O)NC(=O)[C@H](C)CCC[C@H](C)[C@H](O)[C@@H](C)[C@@H](O)[C@@H](C)[C@H](OC(C)=O)[C@@H]1C
IC50 (protein: DNA-directed RNA polymerase subunit alpha, PDB entry 4kn7): 0.024 µM (active)

CCN(CC)CCOc1cccc2oc3c4c(O)c5c(=O)c(C)c6c(c5c3nc12)C(=O)[C@@](C)(OCC[C@H](OC)[C@@H](C)[C@@H](OC(C)=O)[C@H](C)[C@H](O)[C@H](C)[C@@H](O)[C@@H](C)CCC[C@@H](C)C(=O)N4)O6
IC50 (protein: DNA-directed RNA polymerase subunit alpha, PDB entry 4kn4): 0.057 µM (active)

CC[C@H](C)[C@H](NC(=O)[C@H](C)N)C(=O)N[C@H](C)C(=O)N[C@@H](C)C(=O)N[C@@H](CCC(N)=O)CC(=O)N[C@@H](CC(C)C)C(=O)N[C@@H](CCCN=C(N)N)C(=O)N[C@@H](CCCN=C(N)N)CC(=O)N[C@@H](CCSC)C(=O)N[C@@H](C)C(=O)N[C@@H](CC(=O)O)C(=O)N[C@@H](CC(=O)O)CC(=O)N[C@@H](CC(C)C)C(=O)N[C@@H](CC(N)=O)C(=O)N[C@@H](C)CC(=O)N[C@@H](CCC(N)=O)C(=O)N[C@@H](Cc1ccc(O)cc1)C(=O)N[C@@H](CCC(=O)O)C(N)=O
IC50 (protein: fusion protein of mouse and human Mcl-1, PDB entry 4bpj): 1 µM (active)

CC[C@H](C)[C@H](NC(=O)C[C@H](CCC(=O)O)NC(=O)[C@H](CCC(=O)O)NC(=O)[C@H](C)N)C(=O)NCC(=O)N[C@@H](C)C(=O)N[C@@H](CCC(N)=O)CC(=O)N[C@@H](CC(C)C)C(=O)N[C@@H](CCCN=C(N)N)C(=O)N[C@@H](CCCN=C(N)N)CC(=O)N[C@@H](CCSC)C(=O)N[C@@H](C)C(=O)N[C@@H](CC(=O)O)C(=O)N[C@@H](CC(=O)O)CC(=O)N[C@@H](CC(C)C)C(=O)N[C@@H](CC(N)=O)C(=O)N[C@@H](C)CC(=O)N[C@@H](CCC(N)=O)C(=O)N[C@@H](Cc1ccc(O)cc1)C(=O)O (H-AE[β3hE]IGA[β3hQ]LR[β3hR]MAD[β3hD]LN[β3hA]QY-OH)
IC50 (protein: fusion protein of mouse and human Mcl-1, PDB entry 4bpi): 0.67 µM (active)

Nc1ncc2c(n1)-c1c([nH]c3ccc(Br)cc13)CCC2
IC50 (protein: Mitogen-activated protein kinase kinase kinase 14, PDB entry 4idt): 0.1 µM (active)

N#CNC(=NCCCCCCOc1ccc(Cl)cc1)Nc1ccncc1
IC50 (protein: Human Nicotinamide Phosphoribosyltransferase, PDB entry 4o12): 0.002 µM (active)

CCOc1ccc(C(=O)Nc2ccc(F)c([C@@]3(C)NC(N)OCC3(F)F)c2)nc1 (some centres undefined)
IC50 (protein: BETA-SECRETASE 2, PDB entry 3zlq): 0.904 µM (active)
IC50 (protein: Beta-secretase 1, PDB entry 4j0t): 0.184 µM (active)

CCOP(=O)(COc1ccc(CCc2cnc3c(c2)C(=O)N(C)c2cccnc2N3CC)cc1)OCC
IC50 (protein: Reverse transcriptase, PDB entry 4i7f): 0.1 µM (active)

O=C(COc1ccccc1[P+](O)(O)O)Nc1ccccc1Cl
IC50 (protein: 14-3-3 protein sigma, PDB entry 4dhr): 27 µM (active)

O=C(COc1ccccc1[P+](O)(O)O)Nc1cccc(Cl)c1Cl
IC50 (protein: 14-3-3 protein sigma, PDB entry 4dhu): 5 µM (active)

O=C(COc1ccccc1[P+](O)(O)O)Nc1ccccc1C(F)(F)F
IC50 (protein: 14-3-3 protein sigma, PDB entry 3t0l): 30 µM (active)

O=C(COc1ccccc1[P+](O)(O)O)Nc1cc(C(F)(F)F)ccc1Cl
IC50 (protein: 14-3-3 protein sigma, PDB entry 4dhp): 36 µM (active)
